Reference: PubChem BioAssay AID686940 (The Scripps Research Institute Molecular Screening Center, 2013)
About 2,600 (0.7%) of roughly 370,000 compounds were called active. This is one part of a sample in which actives are shown more often than they occur.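 The calls were made as follows: active = inhibition above a per-plate cutoff, mean inhibition of test wells between control levels plus 3 SD (cut at about 38% in these data); inactive = the rest.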

Each compound was assayed against COUP transcription factor 2 (Homo sapiens) (UniProt P24468) (assay: COUP-TFII reporter suppression in human cells – cell-based, luciferase reporter, HEK293T, luminescence, primary screen (AID 686940;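 also: cells cotransfected with COUP-TFII expression vector driving the NGFI-A reporter; 0% = median of COUP-TF2 test wells and 100% = reporter-only cells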)). Details: HEK293T NGFI-A luciferase reporter, at 8.6 µM, stronger effect = higher value.
Chain of COUP transcription factor 2 (Homo sapiens) (P24468 whole entry, looked up): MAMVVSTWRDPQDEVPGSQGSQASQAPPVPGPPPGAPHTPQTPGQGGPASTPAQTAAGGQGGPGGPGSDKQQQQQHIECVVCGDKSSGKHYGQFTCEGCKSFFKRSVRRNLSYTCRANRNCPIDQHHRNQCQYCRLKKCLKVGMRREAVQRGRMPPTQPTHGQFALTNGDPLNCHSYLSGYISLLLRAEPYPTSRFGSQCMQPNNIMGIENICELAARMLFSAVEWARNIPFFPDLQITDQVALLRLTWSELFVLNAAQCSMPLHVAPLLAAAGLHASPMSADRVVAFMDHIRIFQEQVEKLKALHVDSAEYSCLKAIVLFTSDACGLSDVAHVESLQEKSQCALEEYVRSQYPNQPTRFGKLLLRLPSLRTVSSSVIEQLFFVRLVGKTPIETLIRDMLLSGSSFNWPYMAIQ

inhibition, inactive:
O=C(Nc1ccccc1C(=O)N1CCOCC1)c1ccc(CSc2ccccc2)cc1 6.62%, O=C(c1c[nH]c2ccccc12)N1CCC(Oc2cccnc2)CC1 -3.41%, Cn1ccc(=NC=C(C#N)C#N)c2ccccc21 -6.63%, Cc1cc(C(=O)NC2CC(C)(C)Cc3c2cnn3-c2ccccc2)n[nH]1 (stereo not given) -4.58%, COc1ccc(C(=O)OCCN(C)C2CN(Cc3cn(Cc4cccc(C)c4)nn3)S(=O)(=O)C2)cc1OC (stereo not given) -14.5%, Cc1nc(CNc2ncnc3ccc(-c4ccc5c(c4)OCO5)cc23)cs1 10.5%, O=C(NCc1ccc(Cl)cc1)C1CCN(S(=O)(=O)c2cccs2)CC1 5.16%, NS(=O)(=O)c1ccc(CCNC(=O)CNC(=O)Cc2ccccc2)cc1 10.1%, O=C(Nc1cc(F)cc(F)c1)OC1CCC12CCC(c1ccccc1)CC2 (stereo not given) 19%, COCC1CCCCN1C(=O)c1cc(COc2ccc(C)c(C)c2)on1 (stereo not given) -30%, C=C(C)C#CC(Cc1ccccc1)N(CC1CC1)/C(N)=N/C(=O)OCc1ccccc1 (stereo not given) 5.09%, CCOc1ccc(Oc2c(Cl)cnn(-c3ccc(C)cc3)c2=O)cc1 7.75%, COc1ccc([C@H]2OC(=O)C[C@H]2C(=O)N2CCN(c3ccccc3F)CC2)cc1OC -8.84%, OC[C@@H]1CN(C2CCCC2)C[C@H](n2cnc3c(NC4CCC4)ncnc32)O1 -25.3%, FC(F)(F)c1cccc(NC(=S)OC2CCC23CCC(c2ccccc2)CC3)c1 (stereo not given) -0.26%, CCCCCN1CCCCC(NC(=O)C(C)CCC)C1=O (stereo not given) 4.97%, O=C(CSc1nc2c(c(=O)[nH]1)CCCC2)N1CCCCC1 -26.3%, COc1ccc2c(C(C)c3ccc(N)cc3)cn(C)c2c1 (stereo not given) -15.8%, CC(=O)O[C@@]1(C(C)=O)CCC2[C@H]3C=C(C)C4=CC(=O)CC[C@@]4(C)C3CC[C@]21C (stereo not given in full) 3.66%, CCOC(=O)c1cc(C(=O)Nc2ccc(S(=O)(=O)Nc3ccc(OC)cc3)cc2)nn1C 8.95%, C=CCN(C)CC#Cc1ccccc1 17.2%, COC(=O)C1CN(CCc2ccccc2)CCS(=O)(=O)N1Cc1ccc(F)cc1 (stereo not given) 3.48%, Cc1cc(C(=O)CSc2nc(N)cc(=O)[nH]2)c(C)n1-c1cccc(F)c1 27.2%, CN(C)CC(=O)N[C@@H]1C[C@@H]2O[C@H](CO)CC[C@@H]2O[C@@H]1CCc1ccc(C#Cc2ccccc2)cc1 27.3%, COC(=O)[C@]12C[C@H](CC(=O)NCc3ccccc3)C(=O)N(CCc3ccc(OC)c(OC)c3)C1=C[C@H](C(C)(C)C)O[C@@H]2C 10.6%, CC(C)N1CCCCC(NC(=O)c2ccc3ccccc3c2)C1=O (stereo not given) -8.52%, CCCCOCCCNC(=O)C[C@H]1C[C@@]2(C(=O)OC)C(=C[C@H](COCc3ccccc3)O[C@@H]2C)N(Cc2cccc3ccccc23)C1=O 14.6%, N#Cc1ccc(OC[C@@H](O)CN2CCC(C(O)(c3ccccc3)c3ccccc3)CC2)c(F)c1 -4.45%, CC(c1c[nH]c2ccccc12)c1c(-c2ccccc2)n(C)c2ccccc12 (stereo not given) 0.69%, CC(C)CSc1nnc(-c2cccnc2)n1Cc1ccccc1 9.79%, CCOC(=O)C1CCN(C(=O)C(C)(C)NC(=O)Nc2ccc(F)c(F)c2)CC1 -2.96%, O=C(CSc1nnc(COc2ccccc2)n1-c1ccc(Cl)cc1)Nc1ccc2c(c1)OCO2 7.15%, COc1ccc(-c2csc3ncnc(N4CCN(S(=O)(=O)c5cccc(F)c5)CC4)c23)cc1 -7.61%, COc1ccc(NC(=O)CCCN2C(=O)C(c3ccccc3)Oc3cccnc32)cc1 (stereo not given) -1.91%, COc1ccc(C2(CNC(=O)Cc3ccc(OC)c(OC)c3)CCCC2)cc1 -3.38%, COc1cccc(N(C)C(=O)[C@@H](C)[C@@H](O)c2ccc3ccccc3c2)c1 -11.8%, COc1ccc(Cn2cc(COC(=O)N(C)Cc3ccccc3)nn2)cc1 3.65%, CCN(C(=O)[C@@H](C1CC1)[C@@H](O)c1ccc2ccccc2c1)c1ccccc1 8.36%, O=C1CC(c2ccc3c(c2)OCO3)N=C2N(CC3CC3)C/C(=C/c3ccccc3)N12 (stereo not given) 20.7%, Cn1c(=O)c2c(nc(NCc3ccccc3)n2CC(N)=O)n(C)c1=O 4.42%, CCOC(=O)C1=C(C)NC2=C(C(=O)CC(C)(C)C2)C1c1ccc2c(c1)OCO2 (stereo not given) 13.2%, Cc1cccc(NC(=O)C[C@H]2CC[C@H]3[C@@H](COc4ccc(NC(=O)Nc5ccccc5)cc4C(=O)N3C)O2)c1 -4.77%, c1ccc(-c2cnc(CN3CCN(c4ccccc4)CC3)o2)cc1 -25.5%, CCOC(=O)[C@]12CCCC=C1N(Cc1ccc(OC)cc1)C(=O)[C@@H]2CC(=O)NCc1cccs1 6.16%, COC(=O)C1CN(CCc2ccccc2)CCS(=O)(=O)N1Cc1cccc(Cl)c1 (stereo not given) -5.31%, C[C@@H]1COc2cccc(N3CCCC3)c2S(=O)(=O)N1C -14.7%, Cc1ccc(NC(=O)Nc2cc(C)nn2-c2ccccc2)cc1 -17.6%, Nc1[nH]c(/C=C2/CCCCC2n2[nH]c(=O)n(-c3ccccc3)c2=O)c(Cc2ccccc2)[n+]1Cc1ccccc1 (stereo not given) 10.8%, COc1ccc(CN2C/C(=C/c3ccccc3)N3C(=O)C[C@@H](c4ccccc4)N=C23)c(OC)c1 4.08%, CCCOc1ccc(F)cc1-c1cc(C(=O)Nc2ccc(F)cc2)[nH]n1 -7.05%, O=C(CSc1nc2sc3c(c2c(=O)n1-c1ccccc1)CCCC3)NN=Cc1ccc(OCc2ccccc2)cc1 -6.12%, Cc1ccc(OCCCC(=O)N2CCOCC2)c(C)c1 -6.33%, Cc1cc(C(=O)NN=C/C=C/c2ccco2)n[nH]1 -13.9%, CC[C@@H](CCC(=O)N(c1ccccc1)c1ccccc1)C1CC1 15.5%, CN(c1ccc(C(=O)N2CCc3ccccc3C2)cc1)S(C)(=O)=O -7.57%, O=C(Nc1cccc(Cl)c1)OC1CC2CC1[C@H]1CCCCN1[C@H]2Cc1ccccc1 (stereo not given in full) 14.6%, C[C@H](C(=O)N(C)c1ccccc1)[C@@H](O)c1ccc(Cl)cc1 -16.9%, O=C(NCc1ccncc1)C(=O)NCc1ccco1 2.85%, Cc1csc(NC(=O)CN2CCCCCC2)n1 4.1%, Cc1ccc(NC(=O)Cn2cnc3c(OCc4ccccc4)ncnc32)cc1C 2.95%, CCCCNC(=O)C[C@H]1C[C@@]2(C(=O)OC)C(=C[C@H](COCc3ccccc3)O[C@@H]2C)N(Cc2ccc(Cl)cc2Cl)C1=O 1.56%, CCCC1CCC2(CCCN2CCOC(=O)NCc2ccccc2)CC1 (stereo not given) -2.03%

inhibition, active:
CN(CCc1ccccc1)C(=O)c1cccc(NC(=O)Cc2cccc(NC(=O)C3CCCN(C(=O)CCc4ccccc4)C3)c2)c1 (stereo not given) 44.5%, Cc1ccc(C)c(S(=O)(=O)N2CCN(c3ncnc4sccc34)CC2)c1 61.2%, Cc1ccc(-n2nc3c(=O)n(C(C)C(=O)NCc4ccc5c(c4)OCO5)nc(C)c3c2C)cc1 (stereo not given) 48.1%, CCC(=O)Nc1ccc(C(=O)CSc2nnc(CNc3ccc(Cl)cc3)o2)cc1OC 42.1%, O=C1NC[C@@H](Cc2ccc(O)cc2)N(CCc2cccc(F)c2)C1=O 48.2%, Cn1nccc1C(=O)NC1CCCc2c1cnn2-c1ccc(F)cc1F (stereo not given) 60.9%, CCOC(=O)N1CCN(C(=O)C[C@@H]2C(=O)N(CCc3ccc(Cl)cc3)C3=CCCC[C@]32C(=O)OCC)CC1 45.6%, O=c1oc2ccccc2cc1-c1cn(-c2ccccc2)c(=S)[nH]1 81.6%, Cc1ccc(NC(=O)CN(C)CC(=O)Nc2cccc(F)c2)cc1[N+](=O)[O-] 58.8%, O=C(Nc1ccc(S(=O)(=O)N2CCOCC2)cc1)C1CCN(S(=O)(=O)c2ccc(Cl)cc2)CC1 44.8%, Cc1ccc(F)cc1NC(=O)Cc1nn(C)c(=O)c2ccccc12 54.3%, CN(C(=O)CN1CCN(c2cc(-c3ccc(OCc4ccccc4)cc3)ncn2)CC1)c1ccccc1 60.6%, O=C(NC(Nc1nc2ccc([N+](=O)[O-])cc2s1)(C(F)(F)F)C(F)(F)F)c1ccccc1 74.1%, COc1ccc(NC(=O)C2Cc3c(-c4cccc(NC(C)=O)c4)ccnc3O2)cc1OC (stereo not given) 45%, Cc1cc(C(=O)NC2CCCc3c2cnn3-c2cccc(C)c2C)c(C)o1 (stereo not given) 44.6%, O=C(Nc1cccc(S(=O)(=O)Nc2ccc(Cl)cc2)c1)c1ccc2c(c1)OCCO2 50.8%, C[C@H]1CCC/C=C/C(=O)c2c(O)cc(O)cc2CC(=O)O1 38.3%, c1coc(CNc2ncnc3ccccc23)c1 53.6%
